High-throughput results deposited in PubChem BioAssay by Broad Institute.
This excerpt belongs to a sample that is enriched for hits.
Tg IFNy HTS = inhibitors of Toxoplasma gondii growth with IFN-gamma; Toxoplasma gondii growth in IFN-gamma-treated host cells; active compounds read low; activity change, negative = inhibition, % (concentration not given with the values); actives 3.8% (n = 69,000); AID 1259416; in the data active = activity change below about -70%, passing the limit was not always enough;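 note: host cells are HeLa cells infected with Toxoplasma gondii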
Hits are given with their value; 0 = inactive; ! = repeats disagree.

SMILES	Tg IFNy HTS
CCOc1ccc(-c2nc3c(s2)CN(S(=O)(=O)c2ccc(F)cc2)CC3)cc1	0
CCCCN(CCCC)C(=O)c1cc2cccnc2n(Cc2ccc(Cl)cc2)c1=O	0
Cc1noc(C)c1CN1CCC2(CCC(=O)N2CCN(C)C)CC1	-82.3
CC(C)c1cc(C(=O)O)nn1C1CCS(=O)(=O)C1 (configuration not stated)	0
Cc1cc(C)n(Cc2nc(-c3ccc(NC(=O)c4cc(F)cc(F)c4)cc3)oc2C)n1	0
Cc1cnc(C)c(-c2cc(N)nc3[nH]ccc23)n1	0
COc1ccc(CN2CCc3c(nc4cc(-c5ccoc5C)[nH]n4c3=O)C2)cc1CO	0
CCOC(=O)c1cncc(C#CCOC(=O)Nc2ccc(OC(F)(F)F)cc2)c1	0
Cc1ccc(S(=O)(=O)N2CCn3nnc(COCC4CC4)c3C2)cc1	0
CN1CCCC1(Cc1ccccc1)C(=O)O (configuration not stated)	0
Cc1cc(C(F)(F)F)nn1CC(=O)N1CCCC1c1ccccc1Cl (configuration not stated)	0
O=C(NCCc1csc(-c2cccc(F)c2)n1)c1ccc(F)cc1	0
COc1cccc(-c2cnc(N(C)C)nc2C2CCCN(C(=O)Cc3c(C)noc3C)C2)c1 (configuration not stated)	0
CN1C(=O)c2cc(NC(=O)Cc3cccs3)ccc2OC[C@H]2O[C@@H](CC(=O)NCCc3ccncc3)CC[C@@H]21	0
O=C(OCc1sccc1Oc1ccccc1)c1ccc(Cl)cc1	0
CS(=O)(=O)c1ccc(-c2nccn2CCN2CCCOC2=O)cc1	0
Cc1ccc(-c2nnc(-c3nc(Nc4ccc(F)cc4)c4ccccc4n3)o2)cc1	0
C[C@H](CO)N1C[C@H](C)[C@@H](CN(C)Cc2ccc(Cl)c(Cl)c2)OCCCC[C@H](C)Oc2ccc(NS(=O)(=O)c3cccs3)cc2C1=O	-173
Cn1c(=O)n(C)c2cc(CNC(=O)Cc3noc4ccccc34)ccc21	0
COc1ccc(S(=O)(=O)N(C)C[C@@H]2Oc3c(NC(=O)c4nc5ccccc5s4)cccc3C(=O)N([C@H](C)CO)C[C@H]2C)cc1	0
OC[C@@H]1[C@H](c2ccc(Br)cc2)[C@H]2CNCCCCN12	0
Cc1ccc(Cn2c(-c3ccc(F)cc3)c(-c3ccc(F)cc3)nnc2=O)cc1	-83
O=S1(=O)c2ccccc2OCC2(CCN(Cc3ccccc3F)CC2)CN1CC1CC1	0
COc1ccc2c3c([nH]c2c1)C1(NCC3)C(=O)Nc2ccccc21 (configuration not stated)	0
OC(COc1ccc(F)cc1)(c1ccc(Cl)cc1)c1ccc(Cl)cc1	-99
SMILES	Tg IFNy HTS
Cc1c(N(C)C)c(=O)n(-c2ccccc2)n1C	0
CCOc1ccc2c(c1)C(c1ccc(F)cc1)=NNC(c1ccc(Cl)cc1)=N2	0
CCCCC1C=CCN1C(=O)c1ccc(=O)[nH]c1 (configuration not stated)	0
COC(=O)c1cnc(NN2C(=O)CCC2=O)nc1C(F)(F)F	0
CCc1ncc(C(=O)NCc2cnn3ccccc23)cn1	0
Cc1ccc(F)c(CN2CCC3(CCNCC3)C2)c1Cl	0
COc1cccc(Cl)c1-c1cccc(-n2cnnc2)c1	0
CN(CCCc1cnn(C)c1)Cc1cc2ccc(F)cc2[nH]c1=O	0
O=C(O)c1nccnc1C(=O)NCc1csc2ccc(Cl)cc12	0
COC(=O)Nc1nc2ccc(-c3n[nH]c(=O)c4ccccc34)cc2[nH]1	-102.5
Cn1c(CNC(=O)C2CCC2)nc2c1CN(C(=O)Nc1ccc(C(F)(F)F)cc1)CC2	0
Cc1[nH]c2cc(C(=O)NCCN3CCCC3=O)ccc2c1C	0
Cc1ccc(Nc2nc(-c3nnc(-c4ccc(F)cc4)o3)nc3ccccc23)cc1	0
Cc1cnc(C(=O)N2CCC3(CC2)CC(OCC(C)C)C3)cn1	0
Cc1ccc(C)c(C(=O)Nc2ccc3c(c2)CCC(=O)N3)c1	0
COc1ccc(C2NC(=S)NC3=C2CCc2ccccc23)cc1 (configuration not stated)	0
C[C@@H]1CN([C@@H](C)CO)C(=O)c2cc(NC(=O)Nc3ccc4c(c3)OCO4)ccc2O[C@@H](C)CCCCO[C@@H]1CN(C)S(=O)(=O)c1ccccc1	0
C[C@]12CCC3C(CC=C4C[C@@H](O)CC[C@@]43C)C1CCC2[C@]1(C)CCC(=O)O1 (some centres not stated)	0
C[C@H]1CCc2cnnn2COCCNC1=O	0
O=C(CCn1c(=O)sc2ccccc21)Nc1ccc(S(=O)(=O)N2CCCCC2)cc1	-88
C[C@@H]1CCCCO[C@@H](CN(C)C(=O)C2CCCCC2)[C@@H](C)CN([C@@H](C)CO)C(=O)c2cc(NS(=O)(=O)c3ccccc3)ccc2O1	0
CCC(=O)N1CC2(C1)[C@@H](c1ccccc1)[C@@H](CO)N2CC1CC1	0
Cc1nc(-c2ccc(Cl)cc2)sc1CCNC(=O)c1ccc(F)c(F)c1	-77
Cc1nc(-c2ccc(Cl)cc2)sc1CCNC(=O)c1ccccc1F	0
COCC(=O)N1CC[C@@H]2[C@H]1CCN2c1nncs1	0
